Source: PubChem BioAssay AID743269 (The Scripps Research Institute Molecular Screening Center, 2014)
The whole screen tested about 370,000 compounds, of which about 2,400 (0.65%) were called active.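 The calls were made as follows: active = inhibition above the screen-wide mean plus 3 SD (cut at about 13% in these data); inactive = the rest.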 The list comes from a sample in which actives are over-represented; it also holds similar structures and randomly drawn compounds.

Each molecule was assayed on HIV-1 integrase (with human LEDGF/p75) (assay: blockers of LEDGF/p75-dependent integrase strand transfer – biochemical, TR-FRET, high throughput, primary screen (AID 743269;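 also: signal is the Cy5 over europium emission ratio at 671 and 618 nm; 0% = plate median of compound wells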)). Settings: TR-FRET IN-LEDGF/p75 DNA integration, Eu/Cy5; at 3.7 µM; active compounds read high.
`COc1cc(Cn2c(N)c(C(=O)NCc3ccco3)c3nc4ccccc4nc32)cc(OC)c1OC` was tested, and the inhibition was 1.57% (inactive).
In the case of `Clc1ccc([C@@H]2CC3CCC2N3)cn1` (stereo not given in full), the inhibition is reported as 4.15% (inactive).
With `COc1ccc(N2C(=O)/C(=C/c3ccco3)C(=O)NC2=S)cc1` the inhibition was 59.1% (active).
With `CCN1C(=O)C(=Cc2c(C)n(CC(=O)NCC3CCCO3)c3ccccc23)C(=O)N(CC)C1=S` (stereo not given) the inhibition was -2.24% (inactive).
With `CO[C@H]([C@H](C)/C=C/N(C)C=O)[C@@H](C)C(=O)CC[C@H](C)[C@H](O)[C@H](C)[C@H]1OC(=O)/C=C/C(C)=C/[C@H](O)[C@H](OC)C[C@@H]2C=CC[C@@H](C[C@H](OC)[C@@]3(CO3)[C@@H](OC)C[C@@H](OC)[C@@H]1C)O2` the inhibition was 0.17% (inactive).
For `O=C(N/N=C/c1c(O)n(C2CC2)c(=S)[nH]c1=O)c1ccccc1`, the inhibition was -7.23% (inactive).
In the case of `CCN(CC)C(=O)[C@@H]1C=C2c3cccc4[nH]c(Br)c(c34)C[C@H]2N(C)C1`, the inhibition is reported as 1.36% (inactive).
With `Cc1cc(C=C2C(=O)NC(=O)NC2=O)c(C)n1-c1ccncc1` the inhibition was 3.8% (inactive).
In the case of `COc1ccc2c(c1)[C@@]13CCCCC1[C@@H](C2)NCC3` (stereo not given in full), the inhibition is reported as -1.92% (inactive).
With `CCOC(=O)c1c(N)n(Cc2ccccc2)c2nc3ccccc3nc12` the inhibition was 32.8% (active).
`Brc1ccc2c(c1)CNCc1cnnn1-2` was tested, and the inhibition was 6.88% (inactive).
In the case of `O=C1NC(=O)N(Cc2ccco2)C(=O)/C1=C\c1ccc(-c2ccc(F)cc2)o1`, the inhibition is reported as 73.2% (active).
In the case of `CCC(C)(O)C(=O)OC1C(=O)OC2CC3C(C)=CC(=O)C(O)C3(C)C3C4(O)OCC23C1C(C)C4O` (stereo not given), the inhibition is reported as -3.3% (inactive).
In the case of `CS(=O)(=O)N1CCC2CCNC2C1` (stereo not given), the inhibition is reported as -2.54% (inactive).
In the case of `CC(C)Nc1nc(Cl)nc(NC(C)C)n1`, the inhibition is reported as -1.42% (inactive).
With `Cc1cc(N2CCNC[C@@H]2C)ccc1N1CC[C@H](O)C1` the inhibition was 7.07% (inactive).
`C[N+]12CN3CN(CN(C3)C1)C2` was tested, and the inhibition was -0.49% (inactive).
In the case of `O=S(=O)(c1ccccc1)N1CCC2CCNC2C1` (stereo not given), the inhibition is reported as 5.81% (inactive).
For `Cc1ccccc1CCC[C@@H](CC1CCCCC1)CN(C)C(=O)Oc1ccccc1`, the inhibition was -1.47% (inactive).
`O=P(OC1=CCCCC1)(c1ccccc1)c1ccccc1` was tested, and the inhibition was 6.63% (inactive).
With `Cc1cc(/C=C2/C(=O)NC(=O)N(Cc3ccco3)C2=O)c(C)n1-c1ccc(C(=O)O)cc1` the inhibition was 86% (active).
In the case of `Cc1ccnc(-n2c(C)cc(/C=C3\C(=O)NC(=S)N(C)C3=O)c2C)c1`, the inhibition is reported as 1.59% (inactive).
In the case of `CCOc1cccc(=NC2CCCCC2)c2c(C)[nH]c(C)c12`, the inhibition is reported as 36.3% (active).
For `Cc1c(C(=O)O)cccc1-n1c(C)cc(/C=C2\C(=O)NC(=O)N(c3ccc4c(c3)OCO4)C2=O)c1C`, the inhibition was 15.4% (active).
In the case of `CCOC(=O)c1cccc(C2=C(CNC(=O)c3ccncc3)[C@H]3CC[C@@H](C2)N3Cc2ccccc2)c1`, the inhibition is reported as -5.73% (inactive).
In the case of `Cc1cccc(-n2c(O)c(C=NC34CN5CN(CN(C5)C3)C4)c(=O)[nH]c2=O)c1`, the inhibition is reported as -3.72% (inactive).
For `COC(=O)C(O)(c1ccc(NC(=O)c2ccco2)c(OC)c1)C(F)(F)F` (stereo not given), the inhibition was -2.33% (inactive).
`COP(=O)(Sc1ccccc1)C(Cc1ccccc1)NC(=O)OCc1ccccc1` (stereo not given) was tested, and the inhibition was 4.08% (inactive).
With `CCC(C)NC1(c2ccccc2)CCCCC1` (stereo not given) the inhibition was 2.52% (inactive).
For `COc1cc(OC)cc(C(=O)NCCN2CCC3(CC2)C(=O)NCN3c2ccccc2)c1`, the inhibition was 4.72% (inactive).
